# HT1080 IDH1KD tx = kills HT-1080 cells with IDH1 knockdown. Potency, µM (titrated, usually from 46.1 µM), actives largely listed as cytotoxic. 2% of 360,000 active. AID 686971. HT-1080 IDH1 knockdown viability, ATP luminescence, 48 h
#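 Viability of IDH1-knockdown HT-1080 fibrosarcoma cells was assessed by CellTiter-Glo after 48 h at 37 °C with titrated compound; concentration-effect curves were classified by fit quality and response size.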
# KB-V1 MDR tox = KB-V1 MDR subline cytotoxicity; KB-V1 MDR cells viability, CellTiter-Glo, 72 h; Potency, µM (series often up to 46.1 µM), actives largely listed as cytotoxic; 3.4% of 400,000 active; AID 1347076; also: nearly all actives have a fitted effect of over 60% in size
#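 In this primary screen, KB-V1 cells overexpressing P-gp are incubated with library compounds (lowest to highest concentration) for 72 h at 37 degrees C before a luminescent ATP viability read.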
# HT1080NT lethal = kills 2HG-producing HT-1080-NT fibrosarcoma cells | 1.6% of 360,000 active | HT-1080-NT fibrosarcoma viability, CellTiter-Glo ATP luminescence, 48 h | AID 686970 | Potency, µM (highest dose often 46.1 µM), actives largely listed as cytotoxic;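 also: NT is the 2HG producing partner of a matched IDH1 knockdown line; nearly all actives have a fitted effect of over 55% in size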
#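 750 cells/well, RPMI + 5% FBS; 2 h settle, compound pin-transfer, 48 h at 37 degrees C. CellTiter-Glo 10 min RT, luminescence. Normalized to DMSO and media-only wells.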
# SW480 rereplic = DNA re-replication induction in SW480 cells; Potency, µM (titrated, usually from 46.1 µM), most hits filed as activators; SW480 DNA re-replication, Hoechst DNA content imaging, 48 h; 1.8% of 340,000 active; also: nearly all actives have a fitted effect of over 55% in size
#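 250 cells/well; 23 nL cpd via pin tool; 48 hr, 37 C, 5% CO2; Hoechst 40 min; imager read of total nuclear intensity, ex 405/em 500-530 nm.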
# MCF10A rerep = induces DNA re-replication in MCF 10a normal breast cells; AID 624296; MCF 10A DNA re-replication, Hoechst nuclear intensity, 48 h; 2.9% of 350,000 active; Potency, µM (highest dose often 46.1 µM), usual class: activators; also: nearly all actives have a fitted effect of over 50% in size
# KB-3-1 cytotox = KB-3-1 parental cell cytotoxicity; KB-3-1 viability, CellTiter-Glo ATP luminescence, 72 h; Potency, µM (doses to about 46.1 µM), most hits filed as cytotoxic; 1.4% of 400,000 active; AID 1347075; also: nearly all actives have a fitted effect of over 60% in size
#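 Cytotoxicity measured as CellTiter-Glo luminescence after 72 h at 37 C. Compound titrations were pinned onto drug-naive KB-3-1 parental adenocarcinoma cells grown in DMEM with 10% FBS, and normalized data fitted to concentration-response curves.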
# Hits are given with their value; – = inactive; ? = inconclusive; · = not tested or not shown; ! = a repeat was not active; [ ] = remark or other dose. An excerpt weighted towards active compounds, which were near 7.9% of everything screened. Calls follow the shape of the dose curve; as a rule, active = well fitted curve in the direction sought with a large enough effect; inconclusive = small, poorly fitted or top-dose-only effect, or another doubt; inactive = no such curve, though single readings can be large; an effect the other way counts as inactive or inconclusive.
SMILES,HT1080 IDH1KD tx,KB-V1 MDR tox,HT1080NT lethal,SW480 rereplic,MCF10A rerep,KB-3-1 cytotox
COc1ccc(NC(=O)C2CCN(C(=O)Nc3ccc(C)cc3)CC2)cc1OC,–,–,–,–,–,–
COc1ccc(CCNCC(O)COc2cccc(Br)c2)cc1 (stereo not given),?,–,?,?,?,–
C=C(C)C1CC=C(C)/C(=N/NC(=O)c2ccc(NC(=O)CC)cc2)C1 (stereo not given),–,15µM,–,–,–,–
O=C(Nc1nc(-c2nc3ccccc3s2)cs1)c1ccc(S(=O)(=O)N2CCOCC2)cc1,?,4.6µM,?,–,–,?
CCCSS/C(CCO)=C(/C)N(C=O)Cc1cnc(C)nc1N,·,·,·,?,13µM,·
O=C(NC1CCCC1)c1cc(COc2ccc3ncccc3c2)on1,?,?,?,–,–,–
O=C(COC(=O)c1cc(-c2ccccc2)nc2ccccc12)Nc1ccc2c(c1)OCO2,–,?,–,–,5.2µM,–
Cc1ccc(C(=O)CSC2=C(C#N)C(c3ccco3)C3=C(CCCC3=O)N2)cc1 (stereo not given),5.6µM,8.2µM,5µM,5.8µM,8.2µM,?
Cc1cc(=O)oc2cc(OCC(=O)N3CCOCC3)c(Cl)cc12,–,9.2µM,–,–,–,–
CN(C)c1nc(NCc2ccccc2)nc(SCC(=O)Nc2ccc(Cl)c(Cl)c2)n1,?,7.3µM,?,?,?,–
CCOc1ccc(NC(=O)CC(c2ccccc2)c2ccc(F)cc2)cc1 (stereo not given),–,18.4µM,–,–,–,–
Cc1ccc(NNC(=O)c2ccno2)c(C)c1,7.31µM,–,5.8µM,–,?,–
COc1ccc(CNC(=O)COC(=O)c2ccccc2OCC(=O)Nc2ccc(SC(F)F)cc2)cc1,–,–,–,10µM,–,?
CC(=O)c1c(C)[nH]c(C(=O)NC2CCCCC2)c1C,–,–,–,–[9.22 µM],–,–
CCC(=O)Nc1nc2ccccc2n1CCN1CCOCC1,–,?,–,–,–,?
Cc1ccc(-c2nn(-c3ccccc3)cc2C(=O)N2CCN(c3ccccn3)CC2)cc1,?,?,?,?,–[9.22 µM],?
c1ccc2cc(CNCc3cccc4ccccc34)ccc2c1,23µM,–,?,–,?,–
COc1ccc(C(C)(NC(C)=O)c2nc(-c3ccc(F)c(Cl)c3)cs2)cc1 (stereo not given),?,–,?,·,·,–
O=c1c(Cl)c(Cl)cnn1Cc1nnc(-c2ccccc2Br)o1,9.2µM,?,12µM,4.6µM,3.3µM,–
CCOc1ccc(NC(=O)CN(C)C(=O)c2ccccc2OCc2cccc(C)c2)cc1OCC,?,2.9µM,–,?,?,–
Cc1cnn(CCC(=O)NNC(=S)Nc2ccccc2)c1,8.9µM,?,7.1µM,?,–,–
O=C(COC(=O)Cn1cnc2ccccc21)Nc1ccc(Br)cc1,–,–,–,·,·,–
CCC(=O)NC(c1cc(Cl)c2cccnc2c1O)C(C)C (stereo not given),·,?,·,0.23µM,–,–
Cc1ccc(OCC(=O)NC2CCS(=O)(=O)C2)cc1 (stereo not given),–,–,–,–,–,–
CCNC(=O)C1(C)CCCN(Cc2csc(-c3ccc(Cl)cc3)n2)C1 (stereo not given),?,–,0.46µM,·,·,?
SMILES,HT1080 IDH1KD tx,KB-V1 MDR tox,HT1080NT lethal,SW480 rereplic,MCF10A rerep,KB-3-1 cytotox
O=S(=O)(Nc1ccc(S(=O)(=O)Nc2nccs2)cc1)c1ccc2c(c1)OCCO2,?,–,–,?,21µM,–
COc1cc(OC)c2c(-c3cccc(-c4ccc(CO)cc4)c3)cc(=O)oc2c1,0.52µM,2.6µM,?,0.73µM,?,?
CN1CCN(CCCNC(=O)c2ccc(/C=C3\Oc4ccccc4N(Cc4ccccc4F)C3=O)cc2)CC1,–,–,–,6.5µM,9.2µM,–
COc1cccc(-c2nc(SCC(=O)N3CCc4ccccc43)c3c(=O)n(C)c(=O)n(C)c3n2)c1,·,–,·,·,·,–
O=C(O)c1ccccc1NS(=O)(=O)c1cccc(-n2sc3ccccc3c2=O)c1,?,?,–,?,14.6µM,–
O=C(NCCC1CCCCN1S(=O)(=O)c1ccccc1)C(=O)NCc1ccccc1 (stereo not given),–,–,–,?,?,–
CC/C(=N\Nc1ccnc2cc(Cl)ccc12)c1ccc(O)cc1,16µM,–,18µM,?,?,?
O=C(CN1C(=O)S/C(=C\c2ccc(Cl)cc2)C1=O)NC1C=CS(=O)(=O)C1 (stereo not given),–,–,–,23µM,?,–
CN(C(=O)COC(=O)c1c2c(nc3ccccc13)/C(=C/c1cccc([N+](=O)[O-])c1)CCC2)C1CCS(=O)(=O)C1 (stereo not given),5.8µM,?,?,–,?,5.8µM
COc1ccc(CNC(=O)C2CC(c3ccccc3C(F)(F)F)=NO2)cc1 (stereo not given),–,–,–,–[9.22 µM],–,–
O=C(Nc1ccccc1)c1nn(-c2ccccc2)c(=O)cc1C(F)(F)F,–,–,–,–,–,–
c1ccc(Cn2nc(-c3ccccc3)nc2-c2ccccc2)cc1,–,?,–,–,–,–
O=C(Nc1cccnc1)c1ccc(COCC(F)(F)F)cc1,–,?,–,–,–,–
Cn1ccnc1C(=O)c1cc(SCC(=O)NCc2ccccc2)nc2ccccc12,?,?,10.3µM,?,14.6µM,?
Cc1cccc(-c2n[nH]c(=S)n2C)c1,–,21µM,–,–,–,?
Cc1csc(NC(=O)C2CCN(S(=O)(=O)c3ccccc3F)CC2)n1,–,14.6µM,–,–,–,–
N#Cc1c(NC2CCCCC2)nc(-c2ccco2)c2c1CCCC2,–,–,–,13µM,16µM,?
CCCc1cc(=O)[nH]c(SCC(=O)Nc2cc(S(=O)(=O)N3CCCCC3)ccc2Cl)n1,15µM,?,6.5µM,–,?,8.2µM
Nc1cc(=O)[nH]c(SCCSc2ccccc2F)n1,–,?,–,–,–,?
O=C(NN1C(=O)c2ccccc2NC1c1ccc([N+](=O)[O-])o1)c1ccc(Br)cc1 (stereo not given),–,–,–,?,9.2µM,–
O=C(NCCc1ccc(Cl)cc1)C1(c2cccs2)CCOCC1,·,–,·,·,·,–
O=C(N/N=C/c1c(O)ccc2ccccc12)c1cccc(C(F)(F)F)c1,2.3µM,–,?,?,4.6µM,?
COC(=O)CC1(C(=O)OC)Oc2ccc(Br)cc2C(=O)N1c1cc(Cl)cc(Cl)c1 (stereo not given),–,?,?,–,–,–
Cc1cccc(NC2=Nc3ccccc3N3C2=Nc2c(c(C)nn2-c2ccccc2)C3c2ccc(O)c(O)c2)c1 (stereo not given),16.4µM,?,14.6µM,7.31µM,?,?
CCc1c(C)nc(Nc2nc(C)c3ccc(OC)cc3n2)[nH]c1=O,–,–,–,–,–,–

# Compound activity from PubChem.
